Assay results taken from PubChem BioAssay (EPA / NIEHS).
The source made the active and inactive calls. The calls were made as follows: active = hit-call score of the fitted dose curve at least 0.9, where 1 is the maximum; inactive = score below 0.9.

Legend:
[1] = ATG_CRE_CIS: Attagene CIS-FACTORIAL HepG2 Assay for human cAMP Responsive Element (CRE) binding protein 3 (AID 2282926); details: HepG2 CRE cis-reporter, Attagene multiplexed mRNA; actives raise or lower the signal
Summary of the method: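 Assay format: transient reporter transfection of HepG2, 24 h treatment, total RNA isolation with DNase I step. Reporter abundance read by fluorescence after PCR and capillary separation; DMSO-normalised gain or loss fitting.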

[2] = ATG_CMV_CIS: Attagene CIS-FACTORIAL HepG2 Assay for human CMV (Internal Marker) (AID 2282928); details: HepG2 CMV promoter reporter, transcription factor profiling; actives raise or lower the signal;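 also: endpoint acts as a background internal control marker rather than a target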
Summary of the method: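 24 h chemical treatment, HepG2 with transient multi-reporter transfection; RNA → oligo(dT) RT → PCR → 6-FAM extension → HpaI digest → CE fluorescence. Bidirectional fit, DMSO negative control.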

[3] = ATG_DR4_LXR_CIS: Attagene CIS-FACTORIAL HepG2 Assay for human Liver X Receptor (LXR), DR4 submotif (AID 2282929); details: HepG2 Attagene DR4 cis-reporter, mRNA transcription; actives raise or lower the signal
Summary of the method: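 Transiently transfected HepG2 liver cells; cis-regulated reporters; 24 h dosing. RT-PCR plus CE read-out of reporter mRNA. DMSO baseline, bidirectional curve fitting.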

[4] = ATG_AP_1_CIS: Attagene CIS-FACTORIAL HepG2 Assay for human Activator Protein 1 (AP-1) (AID 2282931); details: HepG2 Attagene cis-factorial AP-1 reporter mRNA; actives raise or lower the signal
Summary of the method: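 We transfected HepG2 cells transiently with a set of cis-regulated reporter transcription units, dosed them for 24 h, and quantified reporter mRNA via RT-PCR and capillary electrophoresis, scoring gain or loss of signal relative to DMSO.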

[5] = ATG_AP_2_CIS: Attagene CIS-FACTORIAL HepG2 Assay for human Activator Protein 2 (AP-2) (AID 2282932); details: HepG2 AP-2 cis-reporter, Attagene transcription factor profiling; actives raise or lower the signal
Summary of the method: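 Cells (HepG2) transfected with promoter-driven reporter constructs, treated 24 h. Total RNA reverse-transcribed, reporter cDNA PCR-amplified, FAM-labelled by primer extension, digested, resolved by capillary electrophoresis. Activity fitted both directions versus DMSO.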

[6] = ATG_BRE_CIS: Attagene CIS-FACTORIAL HepG2 Assay for human Bone Morphogenetic Protein (BMP) Response Element (BRE) (AID 2282933); details: HepG2 BMP response element reporter, Attagene transcription factor profiling; actives raise or lower the signal
Summary of the method: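 Transient MRTU transfection of human HepG2 liver cells; 24 h compound treatment; total RNA isolated, reverse-transcribed, PCR-amplified, 6-FAM labelled, HpaI-cut, capillary electrophoresis. DMSO = negative control/baseline, bidirectional fit.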

[7] = target: Retinoic acid receptor alpha (Homo sapiens) (UniProt P10276); assay: ATG_DR5_RAR_CIS: Attagene CIS-FACTORIAL HepG2 Assay for human Retinoic Acid Receptor Alpha (RARE), DR5 submotif (AID 2282934); details: HepG2 Attagene cis-factorial RARE DR5 reporter, mRNA; actives raise or lower the signal;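 as to AC50: reporter responds to endogenous RAR alpha beta and gamma in HepG2 not RARA alone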
Summary of the method: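 HepG2 cells transiently transfected with multiplexed reporter units under cis (DR5 RARE) promoters, so endogenous transcription factor activity is measured. After 24 h compound exposure, reporter mRNA is quantified by RT-PCR with fluorescent labelling and capillary electrophoresis; bidirectional fitting versus DMSO.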

[8] = target: Transcription factor E2F1 (Homo sapiens) (UniProt Q01094); assay: ATG_E2F_CIS: Attagene CIS-FACTORIAL HepG2 Assay for human E2F Transcription Factor 1 (AID 2282935); details: HepG2 Attagene cis-reporter, E2F reporter RNA transcripts; actives raise or lower the signal
Summary of the method: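 First, HepG2 cells were transfected with reporter transcription units. Next, they were dosed for 24 h. Then RNA was isolated, converted to cDNA, PCR-amplified, FAM-labeled, HpaI-digested and analyzed by capillary electrophoresis.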

[9] = ATG_E_Box_CIS: Attagene CIS-FACTORIAL HepG2 Assay for human Enhancer Box (E-box) (AID 2282936); details: HepG2 E-box cis-reporter transcription, actives raise or lower the signal
Summary of the method: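 Endogenous transcription factor activity was sensed in human HepG2 liver cells through transfected cis-promoter reporter units. After 24 h of dosing, total RNA was reverse-transcribed and reporter cDNA resolved by capillary electrophoresis.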

[10] = ATG_M_61_CIS: Attagene CIS-FACTORIAL HepG2 Assay for M61 Transcription Factor (Internal Marker) (AID 2282937); details: HepG2 Attagene CIS-FACTORIAL M61 internal marker reporter; actives raise or lower the signal
Summary of the method: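 Multiplexed reporter mRNA assay, HepG2 human hepatoma cells, 24 h treatment. Signal: FAM-labelled, HpaI-digested RT-PCR fragments by CE. Fit: bidirectional, baseline DMSO.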

[11] = ATG_EGR_CIS: Attagene CIS-FACTORIAL HepG2 Assay for human Early Growth Response 1 (EGR1) (AID 2282938); details: HepG2 Attagene CIS-FACTORIAL EGR reporter mRNA; actives raise or lower the signal
Summary of the method: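 Multiplexed cis-reporter system in human hepatoma HepG2 cells, transiently transfected. Cells are dosed for 24 h; reporter transcripts are amplified, fluorescently tagged and sized by capillary electrophoresis, with DMSO as negative control.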

[12] = ATG_M_19_CIS: Attagene CIS-FACTORIAL HepG2 Assay for M19 Transcription Factor (Internal Marker) (AID 2282939); details: HepG2 Attagene CIS-FACTORIAL M19 internal marker reporter; actives raise or lower the signal
Summary of the method: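 Transfect HepG2 with MRTU reporter library → dose chemical, 24 h → isolate total RNA, reverse-transcribe with oligo(dT) → PCR, 6-FAM label, HpaI cut (2 h, 37 C) → capillary electrophoresis. Bidirectional fit vs DMSO.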

[13] = ATG_ERE_CIS: Attagene CIS-FACTORIAL HepG2 Assay for Estrogen Response Element (ERE) (AID 2282940); details: HepG2 ERE cis-reporter, Attagene RNA transcript; actives raise or lower the signal
Summary of the method: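 Transient MRTU transfection of human HepG2; cis-element promoters; 24 h dosing; total RNA → RT (oligo dT) → PCR → 6-FAM primer extension → HpaI digest → CE fluorescence. Bidirectional fit, DMSO baseline.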

[14] = ATG_Ets_CIS: Attagene CIS-FACTORIAL HepG2 Assay for human Erythroblast Transformation Specific (ETS) (AID 2282941); details: HepG2 ETS cis-reporter transcription, actives raise or lower the signal
Summary of the method: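 Cis-regulated reporter mRNA induction in HepG2 (transient transfection), 24 h exposure, RT-PCR plus capillary electrophoresis detection; DMSO serves as negative control and baseline.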

[15] = target: Hepatocyte nuclear factor 3-beta (Homo sapiens) (UniProt Q9Y261); assay: ATG_FoxA2_CIS: Attagene CIS-FACTORIAL HepG2 Assay for human Forkhead box A2 (FOXA2) (AID 2282942); details: HepG2 cis-reporter transcription factor activity, 24 h; actives raise or lower the signal
Summary of the method: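 Multiplexed cis-element reporter assay in transiently transfected HepG2. Twenty-four hours post-dosing, RNA was reverse-transcribed, amplified, FAM-labelled, HpaI-digested and separated by CE. Activity gain or loss relative to DMSO.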

[16] = ATG_FoxO_CIS: Attagene CIS-FACTORIAL HepG2 Assay for human Forkhead box O (FoxO) (AID 2282943); details: HepG2 Attagene cis-reporter, FoxO element, mRNA; actives raise or lower the signal
Summary of the method: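 HepG2 cells transiently transfected with cis-promoter-driven multiple reporter transcription units; 24 h after chemical dosing, reporter mRNA quantified by RT-PCR, fluorescent primer extension, HpaI digestion and capillary electrophoresis. Bidirectional fitting versus DMSO baseline.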

[17] = ATG_GLI_CIS: Attagene CIS-FACTORIAL HepG2 Assay for human Zinc Finger Protein GLI1 (AID 2282945); details: HepG2, Attagene cis-factorial reporter mRNA, GLI element; actives raise or lower the signal
Summary of the method: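 HepG2 cells transiently transfected with cis-promoter multiplexed reporter units report endogenous transcription factor activity. After 24 h chemical exposure, reporter mRNA was quantified by RT-PCR, 6-FAM labelling, HpaI digestion and capillary electrophoresis, with bidirectional fitting against DMSO.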

[18] = target: Aryl hydrocarbon receptor (Homo sapiens) (UniProt P35869); assay: ATG_Ahr_CIS: Attagene CIS-FACTORIAL HepG2 Assay for human Aryl Hydrocarbon Receptor (Ahr) (AID 2282930); details: HepG2 AhR cis-factorial reporter transcription; actives raise or lower the signal
Summary of the method: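 HepG2 cells transiently transfected with cis-element-driven multiplexed reporter transcription units; endogenous transcription factor activity measured as reporter mRNA 24 h after dosing. RT-PCR, 6-FAM labelling, HpaI digestion, capillary electrophoresis; bidirectional fitting versus DMSO baseline.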

[19] = ATG_GATA_CIS: Attagene CIS-FACTORIAL HepG2 Assay for human GATA Binding Protein (AID 2282944); details: HepG2 GATA cis-element reporter, Attagene multiplex mRNA; actives raise or lower the signal
Summary of the method: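 Transient MRTU transfection, HepG2, 24 h compound exposure. Total RNA → oligo(dT) RT → PCR → 6-FAM primer extension → HpaI cut → CE. Bidirectional fit vs DMSO.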

[20] = target: CCAAT/enhancer-binding protein beta (Homo sapiens) (UniProt P17676); assay: ATG_C_EBP_CIS: Attagene CIS-FACTORIAL HepG2 Assay for human CCAAT/Enhancer Binding Protein (C/EBP) beta (AID 2282927); details: HepG2 Attagene cis-factorial transcription factor reporter; actives raise or lower the signal
Summary of the method: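 RT-PCR/capillary electrophoresis fluorescence of reporter mRNA, 24 h post-dose, in HepG2 cells carrying transfected cis-promoter reporter units. Bidirectional curve fitting against DMSO baseline captures gain or loss of signal.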

Measured: AC50

Sequence of Retinoic acid receptor alpha (Homo sapiens) (P10276 whole entry, looked up): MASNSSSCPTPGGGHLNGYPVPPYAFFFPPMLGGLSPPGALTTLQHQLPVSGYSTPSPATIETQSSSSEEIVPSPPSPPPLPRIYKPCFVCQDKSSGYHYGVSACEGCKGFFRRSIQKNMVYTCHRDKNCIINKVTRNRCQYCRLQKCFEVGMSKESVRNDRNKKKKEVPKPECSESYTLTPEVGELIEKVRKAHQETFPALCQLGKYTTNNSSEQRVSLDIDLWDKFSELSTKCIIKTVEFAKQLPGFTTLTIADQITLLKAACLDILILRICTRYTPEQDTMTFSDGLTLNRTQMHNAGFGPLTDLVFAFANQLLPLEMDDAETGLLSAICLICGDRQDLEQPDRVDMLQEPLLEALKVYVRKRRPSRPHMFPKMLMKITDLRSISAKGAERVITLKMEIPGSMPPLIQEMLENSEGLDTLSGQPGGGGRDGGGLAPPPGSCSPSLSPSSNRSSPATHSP
Sequence of Transcription factor E2F1 (Homo sapiens) (Q01094 whole entry, looked up): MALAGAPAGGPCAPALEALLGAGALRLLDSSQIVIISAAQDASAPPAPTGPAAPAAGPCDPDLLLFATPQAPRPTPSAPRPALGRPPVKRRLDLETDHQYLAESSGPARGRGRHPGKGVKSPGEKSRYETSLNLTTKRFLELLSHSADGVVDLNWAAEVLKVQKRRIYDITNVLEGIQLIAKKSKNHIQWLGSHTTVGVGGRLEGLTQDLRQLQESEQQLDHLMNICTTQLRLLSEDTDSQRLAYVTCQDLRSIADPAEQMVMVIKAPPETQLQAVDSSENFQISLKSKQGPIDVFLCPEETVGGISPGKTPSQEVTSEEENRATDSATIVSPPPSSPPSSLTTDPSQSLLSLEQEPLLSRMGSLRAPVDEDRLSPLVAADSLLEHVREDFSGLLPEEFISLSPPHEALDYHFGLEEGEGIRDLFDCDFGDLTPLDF
Sequence of Hepatocyte nuclear factor 3-beta (Homo sapiens) (Q9Y261 whole entry, looked up): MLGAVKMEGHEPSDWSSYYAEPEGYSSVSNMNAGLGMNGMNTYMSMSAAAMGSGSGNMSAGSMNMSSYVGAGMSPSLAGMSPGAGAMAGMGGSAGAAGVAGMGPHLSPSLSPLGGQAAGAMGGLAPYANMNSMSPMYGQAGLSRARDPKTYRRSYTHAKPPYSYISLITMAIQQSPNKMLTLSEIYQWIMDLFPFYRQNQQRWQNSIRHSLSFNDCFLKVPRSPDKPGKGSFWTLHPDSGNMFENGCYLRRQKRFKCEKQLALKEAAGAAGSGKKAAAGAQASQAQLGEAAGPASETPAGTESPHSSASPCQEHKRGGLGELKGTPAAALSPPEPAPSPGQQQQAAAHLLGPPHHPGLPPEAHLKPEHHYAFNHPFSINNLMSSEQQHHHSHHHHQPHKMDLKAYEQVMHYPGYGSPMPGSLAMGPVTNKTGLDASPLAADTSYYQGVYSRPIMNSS
Sequence of CCAAT/enhancer-binding protein beta (Homo sapiens) (P17676 whole entry, looked up): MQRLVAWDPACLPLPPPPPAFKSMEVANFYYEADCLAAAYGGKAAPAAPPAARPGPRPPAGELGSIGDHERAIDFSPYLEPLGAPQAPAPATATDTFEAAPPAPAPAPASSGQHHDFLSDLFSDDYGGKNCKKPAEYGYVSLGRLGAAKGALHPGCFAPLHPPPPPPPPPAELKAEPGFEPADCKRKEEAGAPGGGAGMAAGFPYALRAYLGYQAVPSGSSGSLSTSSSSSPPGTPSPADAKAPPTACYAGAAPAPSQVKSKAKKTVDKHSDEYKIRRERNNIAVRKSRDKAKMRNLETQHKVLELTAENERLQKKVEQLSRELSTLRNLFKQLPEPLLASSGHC
Sequence of Aryl hydrocarbon receptor (Homo sapiens) (P35869 whole entry, looked up): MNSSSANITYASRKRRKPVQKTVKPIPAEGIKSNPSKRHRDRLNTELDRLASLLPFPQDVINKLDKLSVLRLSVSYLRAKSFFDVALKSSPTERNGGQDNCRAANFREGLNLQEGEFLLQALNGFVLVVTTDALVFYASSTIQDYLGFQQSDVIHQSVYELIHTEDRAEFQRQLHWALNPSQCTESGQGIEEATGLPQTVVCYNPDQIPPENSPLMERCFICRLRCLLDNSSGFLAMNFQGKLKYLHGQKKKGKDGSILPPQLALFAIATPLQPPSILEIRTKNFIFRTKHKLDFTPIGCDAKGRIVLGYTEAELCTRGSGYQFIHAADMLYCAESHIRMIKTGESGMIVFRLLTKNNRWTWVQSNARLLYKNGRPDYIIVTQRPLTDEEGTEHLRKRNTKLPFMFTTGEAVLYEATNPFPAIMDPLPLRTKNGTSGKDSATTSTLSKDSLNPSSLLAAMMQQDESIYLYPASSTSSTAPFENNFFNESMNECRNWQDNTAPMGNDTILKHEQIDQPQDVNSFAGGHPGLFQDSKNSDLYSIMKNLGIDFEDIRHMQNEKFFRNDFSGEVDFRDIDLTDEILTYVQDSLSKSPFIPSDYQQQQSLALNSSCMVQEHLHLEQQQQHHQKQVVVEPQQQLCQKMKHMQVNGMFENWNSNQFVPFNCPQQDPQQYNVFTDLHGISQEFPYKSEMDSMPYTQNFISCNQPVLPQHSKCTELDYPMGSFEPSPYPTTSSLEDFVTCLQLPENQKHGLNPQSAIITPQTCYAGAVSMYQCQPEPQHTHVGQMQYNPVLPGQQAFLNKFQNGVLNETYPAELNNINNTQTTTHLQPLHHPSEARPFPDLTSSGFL

C=C(C)c1cccc(C(C)(C)N=C=O)c1
not listed: [18] | [19] | [20]
inactive: all other assays above

CC(C)(C)c1ccc(-c2ccc(C(C)(C)C)cc2)cc1
active: [2] 51.8 µM
not listed: [20]
inactive: all other assays above

N=c1ccn2c(n1)O[C@H]1[C@H](O)[C@@H](CO)O[C@H]12
not listed: [8] | [15] | [19] | [20]
inactive: all other assays above

Cc1c(C)c([N+](=O)[O-])c(C(C)(C)C)c([N+](=O)[O-])c1C
active: [7] 5.92 µM
not listed: [1] | [19]
inactive: all other assays above

CCCCOCCOC(=O)COc1nc(Cl)c(Cl)cc1Cl
active: [13] 26.2 µM
not listed: [1] | [2] | [5] | [10]
inactive: all other assays above

CCC(C)C=O (stereo unspecified)
not listed: [1] | [18]
inactive: all other assays above

C1=Cc2ccccc2C1
active: [18] 5.55 µM | [13] 44.3 µM
not listed: [1]
inactive: all other assays above

CCCCC(CC)COCC1CO1 (stereo unspecified)
not listed: [1] | [15]
inactive: all other assays above
